Pf growth 48h: P. falciparum growth inhibition at 48 hours (one generation). P. falciparum luciferase growth in erythrocytes, 48 h. Potency, µM (doses to about 28.7 µM), for the others: at the highest dose activity change, negative = inhibition, usual class: inhibitors. actives 5.9% (n = 310,000). AID 504832; further: potency means the concentration at half of the fitted maximal effect; on the % scale 0 is the no-effect control and ±100 the full control effect
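Luminescence readout; reporter = integrated firefly luciferase in P. falciparum. RBC culture at 2% hematocrit, 0.1% parasitemia final, 37 C/5% CO2; decreased signal taken as growth inhibition.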
Cycloheximide cs: counter-screen for Shiga toxin inhibitors: cycloheximide protein synthesis inhibition | cell reporter, cycloheximide protein synthesis inhibition counterscreen | max response, % | actives 12% (n = 300,000); in the data active means max response mostly above about 13%, no sharp cut-off; inactive means mostly below about 14%; further: read at 38.3 µM for the half of the compounds with a filed dose; 0% is about no effect
Shiga inhibitor: inhibitors of Shiga toxin in Vero cells; Vero cells, Shiga toxin protein synthesis inhibition reporter; inhibition, % at 38.7 µM; actives 9.2% (n = 290,000); AID 2315; in the data active means inhibition mostly above about 28%, no sharp cut-off; inactive means mostly below about 43%; further: 0% is about no effect
NS1 inh: inhibitors of influenza NS1 protein function; Potency, µM (highest dose often 46.1 µM), without a hit: at the highest dose activity, positive = more growth; actives 0.4% (n = 270,000); AID 2326; calls by dose curve; further: potency means the concentration at half of the fitted maximal effect; actives are rising curves; nearly all actives have a fitted effect of over 50% in size
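In this qHTS, NS1 from influenza A is expressed in budding yeast, where it slows growth. Cells are switched from glucose to 2% galactose medium (pH 6.0, -URA), treated with compound, and growth recovery is read at OD600.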
Pf growth 96h: inhibits malaria parasite growth, 96 h; P. falciparum luciferase reporter growth, 96 h; Potency, µM (highest dose often 28.7 µM), for the others: at the highest dose activity change, negative = inhibition, most hits filed as inhibitors; actives 6.9% (n = 320,000); further: potency means the concentration at half of the fitted maximal effect; on the % scale 0 is the no-effect control and ±100 the full control effect
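Plates of compound plus infected erythrocytes (2% hematocrit, 0.05% parasitemia final) incubate 96 hours, 37 C, 5% CO2. Detection reagent added; reduced luminescence from the parasites' luciferase reporter flags inhibition.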
Sm TGR block: inhibitors of Schistosoma mansoni thioredoxin glutathione reductase. Q962Y6. purified TGR, DTNB reduction, TNB absorbance 405 nm. Potency, µM (series often up to 114 µM), without a hit: at the top dose activity change, negative = inhibition, usual class: inhibitors. actives 3% (n = 360,000); further: potency means the concentration at half of the fitted maximal effect; on the % scale 0 is the no-effect control and ±100 the full control effect; nearly all actives have a fitted effect of over 60% in size
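First, TGR (20 nM dispensed) and NADPH were mixed with compound. Second, a 15 min room-temperature incubation followed. Third, further NADPH and then DTNB were added to start the reaction. Finally, TNB absorbance was monitored kinetically.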
Starred values were filed as active, the others as inactive; i = inactive; ? = inconclusive; · = not tested or not shown; [ ] = dose if it differs, or a comment. Most compounds without a hit are left out; they make up all but 21% or so of the library. Unless noted, the call rests on the fitted dose curve; in most records, active means well fitted curve in the direction sought with a large enough effect; inconclusive means small, poorly fitted or top-dose-only effect, or another doubt; inactive means no such curve, though single readings can be large; an effect the other way counts as inactive or inconclusive.

SMILES	Pf growth 48h	Cycloheximide cs	Shiga inhibitor	NS1 inh	Pf growth 96h	Sm TGR block
C/C(=N\NC(=O)c1cc(-c2ccccc2C)nc2ccccc12)c1cccnc1	1.9µM*	-4	-14	22%	?	0%
Brc1ccc(CN2CCc3nc(Nc4ccccc4)ncc3C2)s1	·	·	·	·	·	-7%
CC(C(=O)OCc1nnc(-c2ccccc2)o1)N1C(=O)C2CCCCC2C1=O (stereo unspecified)	55%	37*	70*	·	160%	-3%
O=C(NCC1COc2ccccc2O1)c1cccs1 (stereo unspecified)	51%	40*	72*	-8%	43%	-17%
CCN(CC)c1nc(N)c2c(N)nc3c(c2c1C#N)CC(c1ccccc1)O3 (stereo unspecified)	2.3µM*	-2	-6	-13%	·	4%
CN1CCN(c2nc(-c3cccs3)cc(C(F)(F)F)n2)CC1	?	-4	-13	-4%	21%	0%
Cc1ccc(C)c(-c2csc(Nc3ncccn3)n2)c1	-1%	-1	12	21%	-1%	-7%
CS(=O)(=O)c1nc(S(=O)(=O)c2ccc(Cl)cc2)c(NCCCn2ccnc2)s1	-14%	2	-3	-8%	5.9µM*	-23%
CN1C(=O)S/C(=C\c2ccccc2OCc2ccc(C(=O)O)cc2)C1=O	5%	-5	4	·	?	-11%
COC(=O)c1scc(C)c1N/N=C(\C)c1ccc(F)cc1F	·	-4	-5	-1%	2.1µM*	5%
COC(=O)c1ccc(NC(=O)Nc2ccc(OC)cc2)cc1	-25%	24	60*	-13%	-13%	·
COc1ccc(N2C(=O)CS/C2=C\[N+](=O)[O-])cc1	3%	2	16	?	?	16%
Cc1nc2c(=O)n(-c3ccc(F)c(Cl)c3)nc(C)c2s1	?	-2	-6	-2%	-3%	10%
CC(=O)Nc1ccc(NC(=O)CN(c2ccc([N+](=O)[O-])cc2)S(=O)(=O)c2ccccc2)cc1	22%	-2	5	1%	2.9µM*	11%
COC(=O)c1ccccc1S(=O)(=O)Oc1ccc(-c2ccc(C(=O)O)cc2)cc1	11%	4	1	1%	?	0%
Cc1nc2ccc(C(=O)OCc3nnc(-c4ccc(Br)cc4)o3)cc2nc1C	-4%	-4	-13	-3%	-13%	-5%
CC(=O)Nc1cccc(C(=O)N/N=C/c2cccnc2)c1	10%	2	22	1%	-18%	9%
CCc1nnc(NC(=O)c2ccc(-c3ccccc3F)o2)s1	19%	22*	28	·	?	-7%
CC(C)CCn1c(=O)c2ccccc2n2c(CN3CCCC3)nnc12	0%	0	-7	·	-9%	6%
CS(=O)(=O)N1CCC(C(=O)Nc2ccc(OCc3ccccc3)cc2)CC1	-9%	0	23	0%	·	0%
CCCCCOc1ccc(C(=O)OC(C)C(=O)NCc2ccco2)cc1 (stereo unspecified)	?	15	27	-19%	13µM*	-4%
CCN(CC)S(=O)(=O)c1cc(NC(=O)C(C)N2CCN(Cc3ccc4c(c3)OCO4)CC2)ccc1C (stereo unspecified)	?	-3	2	-3%	?	7%
O=C(Nc1ccc(Br)cc1F)c1ncoc1-c1ccco1	·	·	·	·	·	-15%
CC(=O)NCCCNc1ccc([N+](=O)[O-])cc1	76%	23*	35*	-9%	1%	0%
Cc1ccc(OCCSc2ncccn2)c(C)c1	121%	49*	96*	6%	31%	5%
SMILES	Pf growth 48h	Cycloheximide cs	Shiga inhibitor	NS1 inh	Pf growth 96h	Sm TGR block
CC(=O)c1ccc(NC(=O)Cn2cnc(S(=O)(=O)N3CCc4ccccc43)c2)cc1	-18%	7	12	2%	6%	-1%
O=C(c1cc(Cl)ccc1Cl)N1CCOCC1	25%	-3	-15	0%	13µM*	0%
O=c1[nH]c(C2CCN(S(=O)(=O)c3ccc(C(F)(F)F)cc3)CC2)nc2c1nnn2Cc1ccc(F)cc1	12µM*	-2	-8	?	38%	2%
COc1ccccc1N1CCN(C2CC(=O)N(c3ccc(F)cc3)C2=O)CC1 (stereo unspecified)	-14%	-1	3	?	2%	?
O=C(O)c1cc2ccccc2oc1=O	19%	43*	58*	-37%	27%	5%
CCOc1ccc(C(C)NC(=O)Cc2ccccc2)cc1OCC (stereo unspecified)	2.3µM*	-3	-4	-6%	2.1µM*	8%
COc1ccc(C(=O)NCC(=O)OCc2ccc(Cl)cc2Cl)cc1OC	?	·	·	·	?	1%
CCc1noc(C)c1C(=O)Nc1nc2ccc(F)cc2s1	165%	·	·	·	120%	1%
Nc1cc(N)nc(SCC(=O)Nc2ccccc2N2CCOCC2)n1	-3%	-3	4	-4%	-7%	-2%
COc1ccccc1N1CCN(c2nc3ccc(C(=O)c4ccccc4)cc3n3c(C)nnc23)CC1	·	·	·	·	·	5%
CCN(CC)C(=O)c1ccc(NC(=O)c2cn(-c3ccccc3)nc2-c2ccc(OC)cc2)cc1	?	2	-3	15%	7.4µM*	-3%
COc1ccc(C2CC(=O)OC3=C2C(=O)CC(C)(C)C3)c(OC)c1 (stereo unspecified)	10µM*	-4	-9	·	?	-1%
CC1CCN(c2ccc(C(=O)O)cc2NS(=O)(=O)c2ccc(Br)cc2)CC1	?	-4	2	-21%	10%	4%
COC(=O)N/N=C/c1ccccc1	23%	17*	30	1%	20%	-3%
COc1ccccc1NC(=O)N1CCC(CN2CCc3ccccc3C2)CC1	·	·	·	·	·	0%
Cc1ccc(NC(=O)COc2ccc3oc4c(c3c2)CCCC4)c(C)c1	·	·	·	·	·	2%
CCOc1ccccc1NC(=O)CSc1nnc(CNC(=O)COc2ccc(Cl)cc2)o1	6%	-3	46	-14%	10µM*	3%
CN(Cc1c[nH]c2ccccc12)C1CCCCC1	-16%	-5	-12	0%	1%	1%
N/C(=N\OC(=O)COc1ccc2ccccc2c1)c1ccccn1	92%	67*	128*	-68%	88%	-1%
O=C(COc1ccc2oc3c(c2c1)CCCC3)Nc1ccc(Cl)cc1	·	·	·	·	·	10%
CC(=O)c1ccc(NC2=C(N3CCOCC3)C(=O)c3ccccc3C2=O)cc1	0.83µM*	-5	21	-7%	0.52µM*	-16%
CCCCNC(=S)NC(=O)c1ccc(Cl)cc1Cl	37%	32*	40	-65%	?	?
NC(=S)N/N=C/c1c(O)c(Br)cc2oc3c(c12)CCCC3	3.3µM*	1	-8	3%	?	-3%
NNC(=O)c1oc2nc(-c3ccc(Cl)cc3)cc(-c3ccccc3)c2c1N	4.1µM*	-4	-5	25%	2.6µM*	1%
Cc1ccc(/C=C/C(=O)NC2CCS(=O)(=O)C2)cc1 (stereo unspecified)	?	20*	14	·	48%	?

Screens as filed in PubChem.
